Structures can show the parent of a compound that is named as a salt.
Legend:
[1] = target: IKZF1 (dCK*-IKZF1 fusion in HEK293FT) (UniProt Q13422); assay: inhibition of IKZF1 HTRF signal (DMSO = 0%, pomalidomide 10 uM = 100%); higher = lower IKZF1 protein level; conditions: compound concentration: 5 uM, overnight (~20 h)
Method in brief: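 Percent inhibition of IKZF1 signal was calculated per plate with vehicle and a reference degrader as anchors. The anchors were 0% for vehicle and 100% for the degrader, applied to background-subtracted 665/620 nm time-resolved FRET ratios from a commercial HTRF total-IKZF1 kit. Signal came from HEK293FT cells stably expressing an IKZF1 fusion, treated overnight at 37 °C with 5 μM compound in single wells of 384-well plates.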

[2] = system: HEK293FT dCK*-only; assay: relative growth in counter assay (no AraC = 100%, AraC + DMSO = 0%); higher = more growth rescue independent of IKZF1; conditions: compound concentration: 5 uM; AraC concentration: 0.3 uM; overnight pretreatment + 4 days AraC
Method in brief: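 Nuclei were counted by imaging after Hoechst 33342 staining on day 5, in HEK293FT cells (300/well, 384-well) expressing only an engineered kinase construct. Compound at 5 μM went in 2 h after seeding, followed after overnight at 37 °C by a nucleoside suicide substrate at 0.3 μM plus medium for 4 days. Per plate, wells lacking suicide substrate defined 100% and those with substrate plus vehicle defined 0%.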

[3] = system: HEK293FT dCK*-IKZF1; assay: relative growth recovery (pomalidomide 10 uM = 100%, DMSO = 0%); higher = more growth rescue (IKZF1 fusion degradation); conditions: compound concentration: 5 uM; AraC concentration: 0.3 uM; overnight pretreatment + 4 days AraC
Method in brief: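 Means of duplicates from different days are given for growth recovery, normalised per plate against a reference degrader and vehicle. The reference degrader set the 100% level and vehicle the 0% level. HEK293FT cells stably expressing a deoxycytidine kinase–IKZF1 fusion (300/well, 384-well) received 5 μM compound 2 h after seeding and, after overnight at 37 °C, 0.3 μM of a nucleoside suicide substrate plus medium for 4 days. Nuclei stained with Hoechst 33342 were then counted by whole-well imaging on day 5.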

Chain of IKZF1 (dCK*-IKZF1 fusion in HEK293FT) (Q13422 whole entry, looked up, the tested form may be a part): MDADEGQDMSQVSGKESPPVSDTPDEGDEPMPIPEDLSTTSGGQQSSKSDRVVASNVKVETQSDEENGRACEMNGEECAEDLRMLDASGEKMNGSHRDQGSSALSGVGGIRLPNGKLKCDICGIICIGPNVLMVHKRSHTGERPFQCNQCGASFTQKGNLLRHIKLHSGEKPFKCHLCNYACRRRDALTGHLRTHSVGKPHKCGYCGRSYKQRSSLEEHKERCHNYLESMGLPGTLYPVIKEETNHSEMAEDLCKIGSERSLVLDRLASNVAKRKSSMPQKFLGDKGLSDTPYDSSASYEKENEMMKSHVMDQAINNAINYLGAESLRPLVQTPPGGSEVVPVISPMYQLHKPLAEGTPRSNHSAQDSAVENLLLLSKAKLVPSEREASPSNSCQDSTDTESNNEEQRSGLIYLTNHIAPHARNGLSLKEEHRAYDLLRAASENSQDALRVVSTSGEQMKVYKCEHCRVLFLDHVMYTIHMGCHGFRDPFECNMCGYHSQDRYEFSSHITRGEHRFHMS

Row | SMILES | inhibition of IKZF1 HTRF signal [1] | relative growth in counter assay [2] | relative growth recovery [3]
1 | C[C@@H]1CC2C3CCC4=CC(=O)C=C[C@]4(C)[C@@]3(F)[C@@H](O)C[C@]2(C)[C@H]1C(=O)CO (stereo partly specified) | 19.4% | -5.74% | -0.19%
2 | O=C(Nc1cccc(Cl)c1)Nc1ncc(CCNc2ncnc3ccsc23)s1 [SNS-314 methanesulfonate] | -27% | -30.3% | -6.71%
3 | O=C(Nc1cccc(C(F)(F)F)c1)Nc1ccc(Br)cc1-c1nnn[nH]1 | -23.4% | -0.22% | -2.33%
4 | CSc1ccc2c(c1)C(N1CCN(C)CC1)Cc1ccccc1S2 (stereo unspecified) | -34.7% | -1.22% | -1.56%
5 | COc1cc(NC(=O)c2ccc(-c3ccc(Cl)cc3)o2)cc(OC)c1 | -48.3% | 14.9% | 7.22%
6 | CCCCCCCC[N+](C)(C)Cc1ccccc1 [benzyldimethyloctylammonium] | -57.3% | 4.74% | 5.02%
7 | O=C(N/N=C/c1ccccc1O)c1ccccc1O | -40.4% | 0.05% | -2.29%
8 | CC[C@]1(O)C[C@@H]2C[N@@](CCc3c([nH]c4ccccc34)[C@@](C(=O)OC)(c3cc4c(cc3OC)N(C)[C@H]3[C@@](O)(C(=O)OC)[C@H](OC(C)=O)[C@]5(CC)C=CCN6CC[C@]43[C@@H]65)C2)C1.O=S(=O)(O)O [Vinblastine (sulfate)] | -4.41% | -34.3% | -11.4%
9 | CSc1ccc2c(c1)N(CCC1CCCCN1C)c1ccccc1S2 (stereo unspecified) | -29% | 7.95% | -4.45%
10 | CCCNC(=O)NS(=O)(=O)c1ccc(Cl)cc1 | -35.8% | -2.41% | 1.51%
11 | O=C1OC2(c3ccc(O)cc3Oc3cc(O)ccc32)c2ccccc21 | 28.2% | -3.82% | -3.9%
12 | CCOC(=O)C1=C[C@]2(CC)CCCN3CCc4c(n1c1ccccc41)[C@@H]32 | -26.3% | -0.08% | 3.4%
13 | CN1CCC[C@@H]1CCO[C@](C)(c1ccccc1)c1ccc(Cl)cc1 [Clemastine Fumarate] | 6.24% | 4.09% | 2.26%
14 | O=c1oc(-c2ccc(C(F)(F)F)cc2)nn1Cc1cc(Cl)ccc1O | 11.5% | -6.2% | -5.1%
15 | CCCCC1OC(=O)c2ccccc21 (stereo unspecified) [Butylphthalide] | -30.6% | 1.67% | 1.08%
16 | CN(C)CCC=C1c2ccccc2CCc2ccccc21 | 8.98% | -1.73% | 0.57%

Row | SMILES | inhibition of IKZF1 HTRF signal [1] | relative growth in counter assay [2] | relative growth recovery [3]
17 | O=[N+]([O-])c1ccc(O)c2ncccc12 | -23.9% | -14.6% | -2.33%
18 | NC1CC(O[C@H]2C[C@@]([C@@](C)=O)(O)CC3=C2C(O)=C5C(C(C4=CC=CC(OC)=C4C5=O)=O)=C3O)OC(C)C1O (stereo partly specified) [daunorubicin] | 22% | -35.4% | -14.9%
19 | CCCS(=O)c1ccc2nc(NC(=O)OC)[nH]c2c1 (stereo unspecified) [Albendazole Oxide (Ricobendazole)] | 24.3% | -7.11% | -2.83%
20 | COc1ccc(NC(=O)c2ccc(-c3ccc(-c4noc(C)n4)cc3C)cc2)cc1N1CCN(C)CC1 | -35.8% | -19.7% | 1.76%
21 | CCCOc1ccc2nc(NC(=O)OC)[nH]c2c1 | -18.4% | -15.2% | -2.92%
22 | Fc1ccc(CNc2ncnc3ccc(F)cc23)cc1 [spautin-1] | 8.67% | -2.11% | 5.96%
23 | CC(C)(C)c1ccc(-c2nc3cccc(N4CCN(Cc5ccc6nccnc6c5)CC4)c3[nH]2)cc1 | -23.9% | 5.2% | 9.79%
24 | O=C(CCCCCCC(=O)NO)NO | -47.9% | -7.76% | -0.655%
25 | O=C1C=CC(=O)C2=C1C1c3ccccc3C2c2ccccc21 | -32.2% | -0.91% | -0.735%
26 | COc1ccc2cc1Oc1ccc(cc1)C[C@H]1c3cc(c(OC)cc3CCN1C)Oc1c(OC)c(OC)cc3c1[C@H](C2)N(C)CC3 [Tetrandrine (Fanchinine)] | 8.84% | -14.3% | -3.42%
27 | O=C1Nc2c(ccc(Cl)c2Cl)C1=NO | -26.5% | -8.31% | -2.38%
28 | CC1(C)CCC2=C(O1)c1ccccc1C(=O)C2=O | -30% | -24.5% | -10.9%
29 | CO[C@H]1C[C@@H]2CC[C@@H](C)[C@@](O)(O2)C(=O)C(=O)N2CCCC[C@H]2C(=O)O[C@H]([C@H](C)C[C@@H]2CC[C@@H](O)[C@H](OC)C2)CC(=O)[C@H](C)/C=C(\C)[C@@H](O)[C@@H](OC)C(=O)[C@H](C)C[C@H](C)/C=C/C=C/C=C/1C [Rapamycin] | -24.4% | -20.8% | -7.58%
30 | Cc1c(S(=O)(=O)O)oc2c1C(=O)C(=O)c1c-2ccc2c1CCCC2(C)C [sodium-tanshinone-ii-a-sulfonate] | 20.9% | 4.38% | -1.25%
31 | Cc1ncsc1-c1ccc(CNC(=O)[C@@H]2C[C@@H](O)CN2C(=O)[C@@H](NC(=O)COCCCCOc2ccc(-c3ccc(N4C(=S)N(c5ccc(C#N)c(C(F)(F)F)c5)C(=O)C4(C)C)cc3)cc2)C(C)(C)C)cc1 | 21.2% | 72.3% | 55.3%
32 | C[C@H]1COC2=C1C(=O)C(=O)c1c2ccc2c1CCCC2(C)C [Cryptotanshinone] | -30.9% | 0.04% | -0.045%
